A short description of test [1]: qHTS assay to identify small molecule antagonists of the glucocorticoid receptor (GR) signaling pathway - cell viability counter screen (AID 720693). Further: nearly all actives have a fitted effect of over 55% in size.
Test [2] can be described thus: qHTS assay for identifying genotoxic compounds that show differential cytotoxicity against isogenic chicken DT40 cell lines with known DNA damage response pathways - wild type cell line (AID 743012). Further: nearly all actives have a fitted effect of over 60% in size. The method in brief:
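Parental DNA repair-proficient DT40 cells, 300 per well, were pre-incubated ~0.5 h at 37 C/5% CO2, pin-dosed with compounds in DMSO, then incubated 40 h. Viability was read as CellTiter-Glo luminescence after 30 min at room temperature.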

Test [3] can be described thus: qHTS assay for identifying genotoxic compounds that show differential cytotoxicity against isogenic chicken DT40 cell lines with known DNA damage response pathways - Rev3 mutant cell line (AID 743014). Further: nearly all actives have a fitted effect of over 55% in size.
Test [4] is described as follows: qHTS assay for identifying genotoxic compounds that show differential cytotoxicity against isogenic chicken DT40 cell lines with known DNA damage response pathways - Rad54/Ku70 mutant cell line (AID 743015). Further: nearly all actives have a fitted effect of over 60% in size.
Test [5] is described as follows: qHTS assay to identify small molecule antagonists of the androgen receptor (AR) signaling pathway - cell viability counter screen (AID 743033; further: nearly all actives have a fitted effect of over 45% in size).
A short description of test [6]: qHTS assay to identify small molecule antagonists of the androgen receptor (AR) signaling pathway using the MDA cell line - cell viability counter screen (AID 743041; further: nearly all actives have a fitted effect of over 45% in size). Put shortly: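 MDA-kb2 AR-luc human breast carcinoma cells (MMTV-luciferase, AR/GR responsive) were treated with compounds plus R1881 agonist for 16 h at 37 °C. Viability was read as CellTiter-Fluor fluorescence in the same wells as the reporter assay.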

Test [7] can be described thus: qHTS assay to identify small molecule antagonists of the thyroid receptor (TR) signaling pathway (AID 743065). Further: series mostly up to about 70 µM; nearly all actives have a fitted effect of over 55% in size. The method in brief:
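GH3.TRE-Luc rat pituitary cells carrying two TR response elements driving luciferase were plated for 4 h, given compound plus 1 nM T3 (final), and incubated 23.5 h at 37 C. ONE-Glo luminescence measured reporter inhibition; CellTiter-Fluor fluorescence tracked cytotoxicity.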

The subject of test [8] is thyroid hormone receptor (rat, GH3 cells). The test is described as follows: qHTS assay to identify small molecule agonists of the thyroid receptor (TR) signaling pathway (AID 743066; calls by dose curve; further: potency means the concentration at half of the fitted maximal effect).
The target in test [9] is Estrogen receptor (Homo sapiens) (UniProt P03372). The test is described as follows: qHTS assay to identify small molecule antagonists of the estrogen receptor alpha (ER-alpha) signaling pathway (AID 743069; active means well fitted curve in the direction sought with a large enough effect in the signal ratio in the repeat runs, not every such curve was filed as active; the % refers to the signal ratio). The method in brief:
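HEK293 cells stably carrying an ER-alpha-UAS-bla beta-lactamase reporter were pre-cultured overnight in 2% charcoal-stripped FBS medium. Test compounds in DMSO were added together with 17beta-estradiol for 18 hr at 37C. Read-out was fluorescence after 2 hr with LiveBLAzer B/G FRET substrate at room temperature.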

Test [10] in a line: qHTS assay to identify small molecule antagonists of the estrogen receptor alpha (ER-alpha) signaling pathway - cell viability counter screen (AID 743074; calls by dose curve; further: nearly all actives have a fitted effect of over 45% in size).
Test [11] addresses Estrogen receptor (Homo sapiens) (UniProt P03372). The test is described as follows: qHTS assay to identify small molecule agonists of the estrogen receptor alpha (ER-alpha) signaling pathway (AID 743075; calls by dose curve; further: potency means the concentration at half of the fitted maximal effect).
Test [12] shares this target. The test is described as follows: qHTS assay to identify small molecule agonists of the estrogen receptor alpha (ER-alpha) signaling pathway using the BG1 cell line (AID 743079). Further: nearly all actives have a fitted effect of over 20% in size. Further: potency means the concentration at half of the fitted maximal effect.
A short description of test [13]: qHTS assay to identify small molecule antagonists of the estrogen receptor alpha (ER-alpha) signaling pathway using the BG1 cell line (AID 743080; calls by dose curve;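 further: BG1 cells stimulated with 17beta-estradiol alongside compound; series mostly up to about 70 µM; nearly all actives have a fitted effect of over 25% in size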). The method in brief:
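Readout is ONE-Glo luminescence, taken 30 min at room temperature after reagent addition, preceded by a CellTiter-Fluor viability read; BG1-Luc-4E2 cells had received compound and 17beta-estradiol for 21.5 h at 37 C.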

Test [14] is described as follows: qHTS assay to identify small molecule antagonists of the estrogen receptor alpha (ER-alpha) signaling pathway using the BG1 cell line - cell viability counter screen (AID 743081).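 Further: compound given together with 17beta-estradiol as the ER stimulus; series mostly up to about 70 µM; nearly all actives have a fitted effect of over 45% in size.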
The target in the next test is Aromatase (Homo sapiens) (UniProt P11511). The test is described as follows: qHTS assay to identify aromatase inhibitors (AID 743083). Further: series mostly up to about 70 µM; nearly all actives have a fitted effect of over 55% in size.
Aromatase (Homo sapiens), sequence (P11511 whole entry, looked up): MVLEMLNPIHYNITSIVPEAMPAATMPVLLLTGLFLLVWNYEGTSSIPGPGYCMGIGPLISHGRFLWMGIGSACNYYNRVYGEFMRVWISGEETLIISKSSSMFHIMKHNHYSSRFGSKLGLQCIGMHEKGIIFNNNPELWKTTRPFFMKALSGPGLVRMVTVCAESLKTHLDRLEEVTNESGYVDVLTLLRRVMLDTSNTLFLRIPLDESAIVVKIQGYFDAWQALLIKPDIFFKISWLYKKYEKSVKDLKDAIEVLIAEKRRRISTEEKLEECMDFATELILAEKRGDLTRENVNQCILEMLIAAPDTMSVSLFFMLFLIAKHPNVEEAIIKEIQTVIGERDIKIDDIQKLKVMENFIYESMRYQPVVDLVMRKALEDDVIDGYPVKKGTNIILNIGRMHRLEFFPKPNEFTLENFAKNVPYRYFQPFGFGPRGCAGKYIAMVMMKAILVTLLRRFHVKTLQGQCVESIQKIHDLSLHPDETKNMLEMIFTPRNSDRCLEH
Test [15] in a line: qHTS assay to identify small molecule antagonists of the thyroid receptor (TR) signaling pathway - cell viability counter screen (AID 743064). Further: nearly all actives have a fitted effect of over 50% in size. Put shortly:
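Counter screen for cytotoxicity: compound plus T3 (1 nM final) on GH3.TRE-Luc cells, 23.5 h at 37 °C, then fluorescence viability readout with CellTiter-Fluor.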

Results filed as inconclusive are left out. The source made the active and inactive calls. Unless noted, the call rests on the fitted dose curve; in most records, active means well fitted curve in the direction sought with a large enough effect in the repeat runs; inconclusive means weak or mixed curves; inactive means no such curve, though single readings can be large; an effect the other way counts as inactive or inconclusive.

Among the data in PubChem BioAssay (Tox21) are Potency and outcome values, retold here.

Estrogen receptor (Homo sapiens), sequence (P03372 whole entry, looked up): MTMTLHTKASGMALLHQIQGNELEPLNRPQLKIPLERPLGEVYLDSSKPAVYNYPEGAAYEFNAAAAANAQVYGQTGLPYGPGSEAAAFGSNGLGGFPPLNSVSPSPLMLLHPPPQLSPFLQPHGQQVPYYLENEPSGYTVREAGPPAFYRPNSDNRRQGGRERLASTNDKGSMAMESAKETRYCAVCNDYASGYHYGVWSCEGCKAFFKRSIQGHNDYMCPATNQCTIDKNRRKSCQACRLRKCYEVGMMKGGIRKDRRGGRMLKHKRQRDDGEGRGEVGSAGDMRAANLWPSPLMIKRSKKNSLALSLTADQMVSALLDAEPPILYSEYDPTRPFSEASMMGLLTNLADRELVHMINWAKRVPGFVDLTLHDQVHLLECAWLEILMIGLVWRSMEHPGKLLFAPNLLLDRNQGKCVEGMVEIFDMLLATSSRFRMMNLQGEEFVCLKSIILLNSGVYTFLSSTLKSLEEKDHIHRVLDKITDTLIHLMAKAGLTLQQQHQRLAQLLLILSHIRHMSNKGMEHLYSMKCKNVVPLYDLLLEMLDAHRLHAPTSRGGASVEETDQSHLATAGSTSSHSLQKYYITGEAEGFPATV

`CC(C)C(=O)c1ccccc1`: the Potency result in test [1], in test [2], in [3], in [4], in test [7] and in test [8] was “inactive” in each case. For the same molecule, the Potency result in test [9], in test [10], in [11] and in test [12] was “inactive” each time. The molecule was called inactive (in test [5]; in [6]; in [13]; in test [14]; with Aromatase (Homo sapiens)).

As for `BrC/C=C/CBr`, the Potency entry in test [1], in test [2], in [3], in test [4], in test [15] and in test [7] was “inactive” in each case. Also, the Potency entry in test [8] and in test [10] was “inactive” in each case. Further, the call (in [5]; in test [6]; in [14]; with Aromatase (Homo sapiens)) was inactive.

As for `CC(C)(CO)[C@@H](O)C(=O)NCCCO`, the Potency result in test [1], in test [2], in test [3], in test [4], in test [9] and in [10] was “inactive” throughout. Besides, the Potency result in [11] and in [12] was “inactive” in each case. Moreover, the outcome (in test [5]; in [6]; in test [13]; in test [14]; with Aromatase (Homo sapiens)) was inactive.

Take `C=C[C@@H](C)CCC=C(C)C`: the Potency entry in [1], in test [2], in test [3], in test [4], in test [15] and in test [7] was “inactive” in each case. Also, the Potency entry in test [8] and in test [10] was “inactive” in each case. Besides, the molecule was called inactive (in [5]; in [6]; in test [14]; with Aromatase (Homo sapiens)).

Turning to `C=C(C)C(=O)OC`, the Potency result in test [1], in test [2], in test [3], in test [4], in test [15] and in [7] was “inactive” each time. In addition, in [8], the Potency entry is “inactive”. For the same molecule, the molecule was called inactive (in test [5]; in test [6]; in [14]; in the test with Aromatase (Homo sapiens)).

In the case of `O=P(O)(O)OCC(O)CO` (stereo not given), the Potency entry in test [1], in [2], in [3], in test [4], in [7] and in test [8] was “inactive” each time. Further, the Potency entry in test [9], in test [11] and in [12] was “inactive” in each case. Moreover, the molecule was called inactive (in test [5]; in test [6]; in test [13]; in test [14]; in the test with Aromatase (Homo sapiens)).

`CCCC(C)CC` (stereo not given): the Potency result in [1], in [2], in test [3], in test [4], in test [15] and in test [7] was “inactive” throughout. The Potency entry in test [8] and in [10] was “inactive” throughout. Also, the result (in test [5]; in [6]; in test [14]; in the test with Aromatase (Homo sapiens)) was inactive.

For `CCS(=O)(=O)CCn1c([N+](=O)[O-])cnc1C`, the Potency entry in [1], in test [2], in test [3], in test [4], in test [7] and in [8] was “inactive” throughout. Further, the Potency result in [9] and in test [10] was “inactive” in each case. The molecule was called inactive (in test [5]; in test [6]; in [13]; in [14]; with Aromatase (Homo sapiens)). In addition, the Potency in [11] was 10.2 µM [activator] (active); in [12], 2.27 µM (active).

On to `SCCSCCS`, for which the Potency result in [1], in test [2], in test [3], in test [4], in test [15] and in test [7] was “inactive” in each case. The Potency result in test [8] and in test [10] was “inactive” throughout. Moreover, the call (in test [5]; in test [6]; in test [14]; in the test with Aromatase (Homo sapiens)) was inactive.

In the case of `C=C(C)[C@@H]1CC[C@@H](C)C[C@@H]1O`, the Potency entry in test [1], in test [2], in [3], in test [4], in test [15] and in [10] was “inactive” throughout. Further, the molecule was called inactive (in [5]; in [6]; in test [14]; in the test with Aromatase (Homo sapiens)).

Consider `CCCCOC(=O)C(=O)OCCCC`, for which the Potency result in test [1], in [2], in [3], in test [4], in [15] and in test [7] was “inactive” in each case. Further, in test [8], the Potency entry is “inactive”. Besides, the molecule was classed as inactive (in test [5]; in [6]; in [14]; with Aromatase (Homo sapiens)).

In the case of `CCCCCCCCCCCCCCCC(=O)NCCO`, the Potency result in [1], in [2], in test [3], in [4], in test [7] and in [8] was “inactive” in each case. For the same molecule, the Potency result in [10] is “inactive”. For the same molecule, the call (in test [5]; in test [6]; in [14]; with Aromatase (Homo sapiens)) was inactive.

For `CCOC(=O)CCc1ccccc1`, the Potency entry in test [1], in [2], in test [3], in test [4], in test [15] and in [7] was “inactive” each time. In addition, the Potency entry in test [8] and in [10] was “inactive” each time. In addition, the outcome (in [5]; in test [6]; in [14]; in the test with Aromatase (Homo sapiens)) was inactive.

In the case of `CC(C)=CC(C)(C)C`, the Potency entry in test [1], in test [2], in test [3], in [4], in [7] and in [8] was “inactive” throughout. Moreover, the Potency result in test [10] was “inactive”. Also, the molecule was called inactive in [5], in test [6] and in test [14].

Take `CC1CCC(C(C)(C)S)C(=O)C1` (stereo not given): the Potency entry in [1], in test [2], in test [3], in test [15], in [7] and in test [8] was “inactive” throughout. In addition, the Potency result in test [9], in [10], in test [11] and in [12] was “inactive” each time. Further, the outcome (in test [5]; in test [6]; in [13]; in [14]; in the test with Aromatase (Homo sapiens)) was inactive.

As to `O=C(O)CCNC(=O)c1ccccc1`, the Potency result in [1], in test [2], in [3], in [15], in [7] and in [9] was “inactive” each time. Further, the Potency result in test [10] and in test [11] was “inactive” each time. The result (in test [5]; in [6]; in test [13]; in test [14]; with Aromatase (Homo sapiens)) was inactive. Moreover, the Potency in test [8] was 11.9 µM (active).

`CC(C)c1ccccc1O`: the Potency entry in test [1], in test [2], in test [3], in [15], in test [7] and in test [8] was “inactive” throughout. The Potency entry in test [10] was “inactive”. Moreover, the call (in test [5]; in [6]; in test [14]; in the test with Aromatase (Homo sapiens)) was inactive.

Take `CCOC(=O)C(C)(C)C`: the Potency entry in test [1], in test [2], in test [3], in [4], in test [7] and in test [8] was “inactive” throughout. The Potency entry in test [9], in test [10], in test [11] and in test [12] was “inactive” each time. Also, the outcome (in test [5]; in [13]; in test [14]; in the test with Aromatase (Homo sapiens)) was inactive.

As for `O=C(O)C(=O)Nc1cccc(-c2nn[nH]n2)c1`, the Potency result in test [1], in [2], in [3], in test [15], in [7] and in test [8] was “inactive” throughout. Moreover, in test [10], the Potency result is “inactive”. The result (in test [5]; in test [6]; with Aromatase (Homo sapiens)) was inactive.

In the case of `NC(=O)NC(=O)Cc1ccccc1`, the Potency entry in [1], in test [2], in test [3], in [4], in test [15] and in [7] was “inactive” each time. Further, the Potency result in test [8], in [9], in test [10] and in [11] was “inactive” in each case. In addition, the result (in test [6]; in [13]; in test [14]; with Aromatase (Homo sapiens)) was inactive. For the same molecule, the Potency in [12] was 33.5 µM (active).

Turning to `Nc1cc(S(=O)(=O)O)ccc1S(=O)(=O)O`, the Potency entry in test [1], in [2], in test [3], in [4], in [15] and in [7] was “inactive” throughout. Further, the Potency entry in [8] and in test [10] was “inactive” throughout. In addition, the molecule was classed as inactive (in test [6]; in test [14]; with Aromatase (Homo sapiens)).

Consider `C=CCOc1c(Br)cc(Br)cc1Br`, for which the Potency result in [1], in [2], in test [3], in [4], in test [15] and in [7] was “inactive” in each case. Moreover, the Potency entry in test [8], in [9], in [11] and in [12] was “inactive” each time. Moreover, the outcome (in test [5]; in test [13]; in test [14]; in the test with Aromatase (Homo sapiens)) was inactive.

For the molecule `O=C(c1ccc2c(c1)C(=O)OC2=O)c1ccc2c(c1)C(=O)OC2=O`, the Potency entry in [1], in test [2], in [3], in test [4], in test [15] and in test [7] was “inactive” in each case. Moreover, the Potency result in test [8] and in [10] was “inactive” throughout. Also, the call (in [5]; in [14]; with Aromatase (Homo sapiens)) was inactive.
